# High-throughput results deposited in PubChem by National Center for Advancing Translational Sciences (NCATS).
# In the library only some 7.6% were active in any assay of this set; here they are far more common.
# Tau filament bind – binds recombinant human tau filaments; recombinant tau filaments, thioflavin S fluorescence, 15 h; filaments grown with octadecylsulfate alongside compound; Potency, µM (top dose mostly 57.1 µM), for inactives: top-dose activity change, negative = inhibition; 71,000 compounds, 2% hits; P10636;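 further: on the % scale 0 is the no-effect control and ±100 the full control effect; actives lower thioflavin S fluorescence by blocking filaments or displacing dye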
# Target sequence (P10636 whole entry, looked up): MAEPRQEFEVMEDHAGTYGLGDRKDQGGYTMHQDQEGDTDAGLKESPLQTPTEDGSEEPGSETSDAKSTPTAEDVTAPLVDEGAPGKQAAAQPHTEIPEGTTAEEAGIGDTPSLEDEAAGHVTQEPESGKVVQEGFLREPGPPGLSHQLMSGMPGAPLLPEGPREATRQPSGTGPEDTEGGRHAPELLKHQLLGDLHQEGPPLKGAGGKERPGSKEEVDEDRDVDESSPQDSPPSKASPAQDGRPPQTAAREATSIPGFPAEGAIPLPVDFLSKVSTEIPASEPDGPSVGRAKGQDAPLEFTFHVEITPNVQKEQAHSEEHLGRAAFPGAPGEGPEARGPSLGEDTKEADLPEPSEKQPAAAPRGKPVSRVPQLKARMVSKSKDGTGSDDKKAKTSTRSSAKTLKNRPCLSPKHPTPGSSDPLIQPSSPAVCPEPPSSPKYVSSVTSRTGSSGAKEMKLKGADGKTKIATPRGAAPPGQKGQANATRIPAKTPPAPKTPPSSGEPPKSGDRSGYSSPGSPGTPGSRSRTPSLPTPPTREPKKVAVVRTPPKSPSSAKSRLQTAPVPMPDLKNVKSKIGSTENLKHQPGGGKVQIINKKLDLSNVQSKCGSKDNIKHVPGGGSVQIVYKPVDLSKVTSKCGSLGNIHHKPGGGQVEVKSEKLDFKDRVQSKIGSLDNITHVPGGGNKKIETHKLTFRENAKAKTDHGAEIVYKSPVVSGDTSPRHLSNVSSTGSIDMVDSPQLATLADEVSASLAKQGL
#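 ThS-based fibril read: tau 1 uM final, inducer ODS 30 uM final, 37 C for 15 h, ex 450/em 510 nm.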
# CRE-bla Fsk – CRE-bla signaling modulation under forskolin stimulation; CHO CRE-bla reporter (cAMP response element driving beta-lactamase), forskolin EC10, beta-lactamase ratio; Potency, µM (doses to about 38.2 µM), without a hit: at the highest dose activity change, negative = inhibition, usual class: activators; 71,000 compounds, 2.5% hits; AID 662; active means well fitted activation curve with a large enough effect in the signal ratio, with a control signal flat, not every such curve was filed as active; inconclusive means small, poorly fitted or top-dose-only effect, or effect the other way, or a change in a side signal; the % refers to the signal ratio; further: % of control where 0% means no effect
#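 qHTS titration format; CRE-bla CHO reporter; stimulus EC10 NKH 477, a water-soluble forskolin. Read: CCF4 460/530 nm ratio. Potency expressed as AC50 for activators or inhibitors.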
# ERK AVP inh – inhibitors of vasopressin-stimulated ERK signaling pathway | 72,000 compounds, 0.99% hits | HEK293-V1b, vasopressin-stimulated pERK AlphaScreen | AID 995 | Potency, µM (doses to about 57.5 µM), for the others: top-dose activity, negative = inhibition, most hits filed as inhibitors; further: on the % scale 0 is the no-effect control and ±100 the full control effect; nearly all actives have a fitted effect of over 55% in size
#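 HEK293 cells stably expressing V1b receptor, seeded overnight in 1% FBS, were treated with compounds for 30 min at 37C, then stimulated 5 min with 25 nM vasopressin; phospho-ERK read by AlphaScreen SureFire after lysis.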
# TSHR ag – TSH receptor (human) agonism; P16473; HEK293-CNG-TSHR cells (CNG channel as cAMP sensor), membrane potential dye, cAMP; Potency, µM (top dose mostly 57.1 µM), for the others: at the top dose activation, usual class: activators; 73,000 compounds, 0.48% hits; AID 926; active means well fitted activation curve with a large enough effect in the main read-out, with a control signal flat, not every such curve was filed as active; inconclusive means small, poorly fitted or top-dose-only effect, or a change in a side signal; inactive means no such curve, though single readings can be large or run the other way; % of control where 0% means no effect;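 further: the control signal comes from parental cells without the receptor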
#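 cAMP rise detected as CNG-channel membrane depolarization by fluorescent dye (emission 590 nm), 30 min after compound, following 60 min dye loading containing 100 uM RO 20-1724 at room temperature. Cells: TSHR/CNG HEK 293, with parental CNG HEK 293 as control.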
# HEK293 cAMP cs – raises cAMP in parental HEK293 cells, TSHR agonist counter-screen. parental HEK293 CNG cAMP sensor, membrane potential fluorescence. Potency, µM (top dose mostly 57.1 µM), for the others: at the top dose activation, actives largely listed as activators. 73,000 compounds, 2.5% hits; further: % of control where 0% means no effect; nearly all actives have a fitted effect of over 55% in size
#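 Parental HEK 293 cells stably expressing a modified CNG channel (no TSHR) report cAMP rise as membrane depolarization. Membrane potential dye with 100 uM RO 20-1724 was loaded for 60 min at room temperature, then compound added for 30 min; fluorescence read at 590 nm.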
# * hit, by the source's call; ? = inconclusive; nt = not tested or not shown; [ ] = dose if it differs, or a comment. Unless noted, the call rests on the fitted dose curve; in most records, active means well fitted curve in the direction sought with a large enough effect; inconclusive means small, poorly fitted or top-dose-only effect, or another doubt; inactive means no such curve, though single readings can be large; an effect the other way counts as inactive or inconclusive. Potency means the concentration at half of the fitted maximal effect.
SMILES,Tau filament bind,CRE-bla Fsk,ERK AVP inh,TSHR ag,HEK293 cAMP cs
CC(=O)NCCNc1nc(-c2c(C)noc2C)nc2ccccc12,-0.5%,?,-10.3%,6.7%,2.8%
O=C(O)CN1C(=O)O[C@@H](c2ccccc2)C1=O,-0.9%[11.4 µM],7.2%[7.6 µM],3.7%[11.5 µM],4.9%[11.4 µM],7.6%[11.4 µM]
COCCCn1c(=NC(=O)c2ccc3c(c2)OCO3)c(C#N)cc2c(=O)n3cccc(C)c3nc21,62.1%,?,-7.2%,-7.2%[11.4 µM],-4.1%
COc1cccc2[nH]c3c(N4CCC(C)CC4)ncnc3c12,10.7%,3.98µM*,-19.2%,-41.9%,-9.5%
CCOC(=O)CCN1C(=O)[C@H]2[C@H]3[C@H](O)[C@H](O)C/C(=N/OCc4ccccc4)[C@H]3CC[C@@H]2C1=O,nt,nt,5.7%[11.5 µM],7.6%[11.4 µM],7.7%[11.4 µM]
COc1cccc(-c2nccc(NCCc3c[nH]c4ccc(OC)cc34)n2)c1,25.1µM*,-5.6%,?,4.5%,-20.5%
CN1/C(=C\C(=O)C(F)F)C(C)(C)c2ccccc21,-4.0%,6.5%,22.9%,?,31.6µM*
CNC(=O)C1(CC(C)C)C=CCN1C(=O)c1ccccc1 (stereo not given),2.1%,-5.6%,7.2%,12.1%,11.9%
CC(C)CO/N=C1/C[C@@H](O)[C@@H](O)[C@@H]2[C@H]3C(=O)N(c4ccc(F)cc4F)C(=O)[C@@H]3CC[C@H]12,nt,nt,7.0%[11.5 µM],0.0%[11.4 µM],-7.8%[11.4 µM]
CCOC(=O)c1[nH]c2ccc(OC)cc2c1NC(=O)OC,-2.1%,14.2%,6.0%,10.9%,13.3%
CC(C)Cn1c(-c2cccs2)nc2nc3ccccc3nc21,?,12.6µM*,6.3%,12.1%,11.6%
Cc1cc(C)c(NC(=O)C2CCCN2CCO)c(C)c1 (stereo not given),-12.4%,9.2%,0.3%,-0.3%,8.2%
CCn1cc(C(=O)OCc2ccc(F)cc2)c(=O)c2ccc(C)nc21,18.8%,12.6µM*,-26.3%,nt,12.5%
CC[C@]1(c2ccccc2)NC(=O)N(C)C1=O,1.7%[25.6 µM],-1.0%[17.1 µM],1.0%[25.7 µM],nt,-0.4%[25.6 µM]
CCOc1ccc(NCc2nnc(SCC(=O)Nc3cc(C)on3)n2-c2ccc(OC)cc2)cc1,15.8µM*,-0.4%,16.6%,-1.8%[11.4 µM],0.5%
Cc1ccccc1Cn1cc(S(=O)(=O)CC(=O)N2CCCCC2)c2ccccc21,12.8%,2.0%,13.3%,?,31.6µM*
CCCC[P+](CCCC)(CCCC)Cc1ccc(NC(=O)[C@@H](Cc2ccc3ccccc3c2)NC(=NC2CCCCC2)NC2CCCCC2)cc1,-37.8%,?,-10.0%,-12.3%,2.6%
CC(=O)c1ccc(OC2C=CC(C#Cc3ccc(Br)cc3)OC2CO)cc1 (stereo not given),nt,nt,10.3%[11.5 µM],5.3%[11.4 µM],11.1%[11.4 µM]
CN(C)c1ncc2nc(CCc3ccccc3)c(=O)n(CCC#N)c2n1,45.0%,3.98µM*,-10.9%,?,?
COc1ccc(-c2nc(=S)[nH][nH]2)cc1,11.1%,-9.1%,-15.8%,-0.5%,-18.2%
CCCCCCNC(=O)Nc1ccc(S(=O)(=O)Nc2ccc(CCNC[C@H](O)COc3ccc(O)cc3)cc2)cc1,nt,nt,-12.1%,-34.2%,-12.0%
CN(C)c1nc(NCc2ccccc2)nc(Oc2ccc(=O)[nH]n2)n1,-5.4%,6.4%,18.3%,20µM*,12.1%
O=C(c1cccc(F)c1)N1CCC2(CC1)CN(c1ncccn1)C2,10.2%,-3.2%,-1.9%,nt,11.0%
COC(=O)NC(c1cccc(C)c1)[C@]1(C(C)=O)CCCC1=O (stereo not given in full),nt,nt,19.1%[11.5 µM],-1.7%[11.4 µM],0.8%[11.4 µM]
CN(C)c1ccc(-c2ccc3ncnc(-n4ccnc4)c3c2)cc1,3.16µM*,?,31.3%,-4.1%,-19.8%
CC(C)C(C)/C=C/C(C)C1CCC2C3=CC=C4CC(O)CCC4(C)C3CCC21C (stereo not given),nt,nt,30.5%,nt,nt
Cc1cc(C(=O)NCc2cccs2)c(C)o1,74.1%,?,23.0%,5.5%,7.7%
CCS(=O)(=O)Nc1c(C(=O)O)[nH]c2ccccc12,20µM*,-10.8%,-5.7%,-4.6%,-9.4%
